# Test results published in PMC8384837, “Expanding the binding specificity for RNA recognition by a PUF domain”.
# Substitutions are numbered along the chain they refer to.
# Key:
# Experiment in all cases: yeast three-hybrid, YBZ-1, SC-Leu-His + 0.5 mM 3-AT, 4 days
# Details in all cases: tags: N-Gal4 AD-HA kept; label: inside an RPR1-promoter hybrid RNA with tandem MS2 sites; ssRNA
# PUM1 PUF domain R5-ERS = PUM1 PUF domain R5-ERS (Homo sapiens, UniProt Q14671 828-1176, C1007E;Q1011S)
# Procedure, shortened: (§1)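 The interaction score is the logarithmic change in variant frequency from input to selection. It uses log2, with a pseudocount of 1 for absent variants, and frequencies came from PCR-amplified, Illumina-sequenced repeat regions. The libraries were Pumilio-1 PUF domains randomized at the three base-contacting residues per repeat, co-expressed with matching RNA elements in strain YBZ-1 (LexA–MS2 coat fusion, HIS3 reporter). Plating lasted four days on SC-Leu (input) or SC-Leu-His + 0.5 mM 3-AT (selection).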
# PUM1 PUF domain R5-DWG = PUM1 PUF domain R5-DWG (Homo sapiens, UniProt Q14671 828-1176, C1007D;R1008W;Q1011G)
# Chain of PUM1 PUF domain R5-DWG (Q14671 828-1176 C1007D/R1008W/Q1011G): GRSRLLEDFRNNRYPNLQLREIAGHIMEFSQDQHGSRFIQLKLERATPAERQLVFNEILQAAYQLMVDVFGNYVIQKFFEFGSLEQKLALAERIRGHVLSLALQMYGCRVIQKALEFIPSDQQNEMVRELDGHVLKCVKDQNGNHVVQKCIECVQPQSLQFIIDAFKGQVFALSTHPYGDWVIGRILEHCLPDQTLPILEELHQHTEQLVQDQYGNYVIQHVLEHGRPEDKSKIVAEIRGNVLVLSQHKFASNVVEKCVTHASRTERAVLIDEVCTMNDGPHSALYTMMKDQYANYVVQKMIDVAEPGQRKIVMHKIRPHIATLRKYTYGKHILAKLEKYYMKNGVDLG
# Procedure, shortened: as §1
# PUM1 PUF domain R5-KFG = PUM1 PUF domain R5-KFG (Homo sapiens, UniProt Q14671 828-1176, C1007K;R1008F;Q1011G)
# Chain of PUM1 PUF domain R5-KFG (Q14671 828-1176 C1007K/R1008F/Q1011G): as the sequence (Q14671 828-1176 C1007D/R1008W/Q1011G) above, with D180K, W181F counted along it
# Procedure, shortened: as §1
# PUM1 PUF domain R8-IWK = PUM1 PUF domain R8-IWK (Homo sapiens, UniProt Q14671 828-1176, N1122I;Y1123W;Q1126K)
# Chain of PUM1 PUF domain R8-IWK (Q14671 828-1176 N1122I/Y1123W/Q1126K): as the sequence (Q14671 828-1176 C1007D/R1008W/Q1011G) above, with D180C, W181R, G184Q, N295I, Y296W, Q299K counted along it
# Procedure, shortened: as §1
# PUM1 PUF domain R6-DWI = target: T1, PUM1 PUF domain R6-DWI (Homo sapiens, UniProt Q14671 828-1176, N1043D;Y1044W;Q1047I)
# T1 sequence: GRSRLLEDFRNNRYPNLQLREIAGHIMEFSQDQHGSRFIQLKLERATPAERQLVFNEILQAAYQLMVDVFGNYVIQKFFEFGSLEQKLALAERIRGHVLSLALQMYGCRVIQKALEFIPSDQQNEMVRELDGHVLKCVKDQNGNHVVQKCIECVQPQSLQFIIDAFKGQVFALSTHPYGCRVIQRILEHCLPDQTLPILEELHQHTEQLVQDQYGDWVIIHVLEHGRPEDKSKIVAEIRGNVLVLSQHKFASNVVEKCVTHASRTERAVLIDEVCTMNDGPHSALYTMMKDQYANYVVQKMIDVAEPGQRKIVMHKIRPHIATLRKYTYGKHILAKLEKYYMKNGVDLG
# Procedure, shortened: as §1
# PUM1 PUF domain R6-VFG = target: T2, PUM1 PUF domain R6-VFG (Homo sapiens, UniProt Q14671 828-1176, N1043V;Y1044F;Q1047G)
# T2 sequence: T1 sequence with D216V, W217F, I220G
# Procedure, shortened: as §1
# PUM1 PUF domain R5-IRP = PUM1 PUF domain R5-IRP (Homo sapiens, UniProt Q14671 828-1176, C1007I;Q1011P)
# Procedure, shortened: as §1
# PUM1 PUF domain R5-RHR = PUM1 PUF domain R5-RHR (Homo sapiens, UniProt Q14671 828-1176, C1007R;R1008H;Q1011R)
# Procedure, shortened: as §1
# PUM1 PUF domain R8-SFR = PUM1 PUF domain R8-SFR (Homo sapiens, UniProt Q14671 828-1176, N1122S;Y1123F;Q1126R)
# Chain of PUM1 PUF domain R8-SFR (Q14671 828-1176 N1122S/Y1123F/Q1126R): as the sequence (Q14671 828-1176 C1007D/R1008W/Q1011G) above, with D180C, W181R, G184Q, N295S, Y296F, Q299R counted along it
# Procedure, shortened: as §1
# PUM1 PUF domain R7-RCN = PUM1 PUF domain R7-RCN (Homo sapiens, UniProt Q14671 828-1176, S1079R;N1080C;E1083N)
# Procedure, shortened: as §1
# PUM1 PUF domain R3-QPR = PUM1 PUF domain R3-QPR (Homo sapiens, UniProt Q14671 828-1176, C935Q;R936P;Q939R)
# Procedure, shortened: as §1
# PUM1 PUF domain R3-WWQ = PUM1 PUF domain R3-WWQ (Homo sapiens, UniProt Q14671 828-1176, C935W;R936W)
# Procedure, shortened: as §1
# PUM1 PUF domain R3-RTS = PUM1 PUF domain R3-RTS (Homo sapiens, UniProt Q14671 828-1176, C935R;R936T;Q939S)
# Procedure, shortened: as §1
# PUM1 PUF domain R3-MRE = PUM1 PUF domain R3-MRE (Homo sapiens, UniProt Q14671 828-1176, C935M;Q939E)
# Chain of PUM1 PUF domain R3-MRE (Q14671 828-1176 C935M/Q939E): as the sequence (Q14671 828-1176 C1007D/R1008W/Q1011G) above, with C108M, Q112E, D180C, W181R, G184Q counted along it
# Procedure, shortened: as §1
# PUM1 PUF domain R7-NTG = PUM1 PUF domain R7-NTG (Homo sapiens, UniProt Q14671 828-1176, S1079N;N1080T;E1083G)
# Chain of PUM1 PUF domain R7-NTG (Q14671 828-1176 S1079N/N1080T/E1083G): as the sequence (Q14671 828-1176 C1007D/R1008W/Q1011G) above, with D180C, W181R, G184Q, S252N, N253T, E256G counted along it
# Procedure, shortened: as §1
# PUM1 PUF domain R1-RRM = PUM1 PUF domain R1-RRM (Homo sapiens, UniProt Q14671 828-1176, S863R;Q867M)
# Procedure, shortened: as §1
# PUM1 PUF domain R1-GFR = PUM1 PUF domain R1-GFR (Homo sapiens, UniProt Q14671 828-1176, S863G;R864F;Q867R)
# Chain of PUM1 PUF domain R1-GFR (Q14671 828-1176 S863G/R864F/Q867R): as the sequence (Q14671 828-1176 C1007D/R1008W/Q1011G) above, with S36G, R37F, Q40R, D180C, W181R, G184Q counted along it
# Procedure, shortened: as §1
# PUM1 PUF domain R1-KMS = PUM1 PUF domain R1-KMS (Homo sapiens, UniProt Q14671 828-1176, S863K;R864M;Q867S)
# Chain of PUM1 PUF domain R1-KMS (Q14671 828-1176 S863K/R864M/Q867S): as the sequence (Q14671 828-1176 C1007D/R1008W/Q1011G) above, with S36K, R37M, Q40S, D180C, W181R, G184Q counted along it
# Procedure, shortened: as §1
# PUM1 PUF domain R1-KGA = PUM1 PUF domain R1-KGA (Homo sapiens, UniProt Q14671 828-1176, S863K;R864G;Q867A)
# Chain of PUM1 PUF domain R1-KGA (Q14671 828-1176 S863K/R864G/Q867A): as the sequence (Q14671 828-1176 C1007D/R1008W/Q1011G) above, with S36K, R37G, Q40A, D180C, W181R, G184Q counted along it
# Procedure, shortened: as §1
# PUM1 PUF domain R3-YSG = PUM1 PUF domain R3-YSG (Homo sapiens, UniProt Q14671 828-1176, C935Y;R936S;Q939G)
# Procedure, shortened: as §1
# Chain of PUM1 PUF domain R5-ERS (Q14671 828-1176 C1007E/Q1011S): as the sequence (Q14671 828-1176 C1007D/R1008W/Q1011G) above, with D180E, W181R, G184S counted along it
sequence,measurement,setting,value
GGCUAGAACUAGUGGAUCCCCCGGCGCCCGGCGGCUCGAGCCCGGGUAAGUGUGAAUAGUCUGCAUGCCGCCGGGCGCCAUGCCUGCAGGUCGACUCUAGAAAACAUG,binding signal,PUM1 PUF domain R5-ERS,2.69 log2 enrichment (interaction score)
same,binding signal,PUM1 PUF domain R5-DWG,4.74 log2 enrichment (interaction score)
GGCUAGAACUAGUGGAUCCCCCGGCGCCCGGCGGCUCGAGCCCGGGUAAGUGUCAAUAGUCUGCAUGCCGCCGGGCGCCAUGCCUGCAGGUCGACUCUAGAAAACAUG,binding signal,PUM1 PUF domain R5-KFG,5.1 log2 enrichment (interaction score)
same,binding signal,PUM1 PUF domain R5-ERS,0.61 log2 enrichment (interaction score)
same,binding signal,PUM1 PUF domain R5-DWG,2.09 log2 enrichment (interaction score)
GGCUAGAACUAGUGGAUCCCCCGGCGCCCGGCGGCUCGAGCCCGGGUAAGGGUAAAUAGUCUGCAUGCCGCCGGGCGCCAUGCCUGCAGGUCGACUCUAGAAAACAUG,binding signal,PUM1 PUF domain R8-IWK,2.04 log2 enrichment (interaction score)
GGCUAGAACUAGUGGAUCCCCCGGCGCCCGGCGGCUCGAGCCCGGGUAAGUGAAAAUAGUCUGCAUGCCGCCGGGCGCCAUGCCUGCAGGUCGACUCUAGAAAACAUG,binding signal,PUM1 PUF domain R6-DWI,2.33 log2 enrichment (interaction score)
same,binding signal,PUM1 PUF domain R6-VFG,7.53 log2 enrichment (interaction score)
GGCUAGAACUAGUGGAUCCCCCGGCGCCCGGCGGCUCGAGCCCGGGUAAGUGUAAAUAGUCUGCAUGCCGCCGGGCGCCAUGCCUGCAGGUCGACUCUAGAAAACAUG,binding signal,PUM1 PUF domain R5-IRP,2.35 log2 enrichment (interaction score)
same,binding signal,PUM1 PUF domain R6-VFG,3.57 log2 enrichment (interaction score)
same,binding signal,PUM1 PUF domain R5-RHR,1.95 log2 enrichment (interaction score)
same,binding signal,PUM1 PUF domain R8-SFR,5.31 log2 enrichment (interaction score)
same,binding signal,PUM1 PUF domain R5-KFG,3.88 log2 enrichment (interaction score)
same,binding signal,PUM1 PUF domain R5-ERS,3.92 log2 enrichment (interaction score)
same,binding signal,PUM1 PUF domain R5-DWG,2.74 log2 enrichment (interaction score)
GGCUAGAACUAGUGGAUCCCCCGGCGCCCGGCGGCUCGAGCCCGGGUAAGUGUUAAUAGUCUGCAUGCCGCCGGGCGCCAUGCCUGCAGGUCGACUCUAGAAAACAUG,binding signal,PUM1 PUF domain R5-RHR,4.52 log2 enrichment (interaction score)
same,binding signal,PUM1 PUF domain R5-KFG,5.35 log2 enrichment (interaction score)
same,binding signal,PUM1 PUF domain R5-DWG,5.02 log2 enrichment (interaction score)
GGCUAGAACUAGUGGAUCCCCCGGCGCCCGGCGGCUCGAGCCCGGGUAAGUCUAAAUAGUCUGCAUGCCGCCGGGCGCCAUGCCUGCAGGUCGACUCUAGAAAACAUG,binding signal,PUM1 PUF domain R7-RCN,2.67 log2 enrichment (interaction score)
GGCUAGAACUAGUGGAUCCCCCGGCGCCCGGCGGCUCGAGCCCGGGUAAGUGUAAUUAGUCUGCAUGCCGCCGGGCGCCAUGCCUGCAGGUCGACUCUAGAAAACAUG,binding signal,PUM1 PUF domain R3-QPR,5.15 log2 enrichment (interaction score)
same,binding signal,PUM1 PUF domain R3-WWQ,2.48 log2 enrichment (interaction score)
same,binding signal,PUM1 PUF domain R3-RTS,3.18 log2 enrichment (interaction score)
same,binding signal,PUM1 PUF domain R3-MRE,0.23 log2 enrichment (interaction score)
GGCUAGAACUAGUGGAUCCCCCGGCGCCCGGCGGCUCGAGCCCGGGUAAGCGUAAAUAGUCUGCAUGCCGCCGGGCGCCAUGCCUGCAGGUCGACUCUAGAAAACAUG,binding signal,PUM1 PUF domain R8-SFR,4.79 log2 enrichment (interaction score)
GGCUAGAACUAGUGGAUCCCCCGGCGCCCGGCGGCUCGAGCCCGGGUAAGUUUAAAUAGUCUGCAUGCCGCCGGGCGCCAUGCCUGCAGGUCGACUCUAGAAAACAUG,binding signal,PUM1 PUF domain R7-NTG,5.69 log2 enrichment (interaction score)
GGCUAGAACUAGUGGAUCCCCCGGCGCCCGGCGGCUCGAGCCCGGGUAAGUGUAAAUUGUCUGCAUGCCGCCGGGCGCCAUGCCUGCAGGUCGACUCUAGAAAACAUG,binding signal,PUM1 PUF domain R1-RRM,1.41 log2 enrichment (interaction score)
same,binding signal,PUM1 PUF domain R1-GFR,2.65 log2 enrichment (interaction score)
same,binding signal,PUM1 PUF domain R1-KMS,3.69 log2 enrichment (interaction score)
same,binding signal,PUM1 PUF domain R1-KGA,3.21 log2 enrichment (interaction score)
GGCUAGAACUAGUGGAUCCCCCGGCGCCCGGCGGCUCGAGCCCGGGUAAGUGUAAGUAGUCUGCAUGCCGCCGGGCGCCAUGCCUGCAGGUCGACUCUAGAAAACAUG,binding signal,PUM1 PUF domain R3-WWQ,5.35 log2 enrichment (interaction score)
same,binding signal,PUM1 PUF domain R3-YSG,2.43 log2 enrichment (interaction score)
same,binding signal,PUM1 PUF domain R3-MRE,5.14 log2 enrichment (interaction score)
GGCUAGAACUAGUGGAUCCCCCGGCGCCCGGCGGCUCGAGCCCGGGUAAGUGUAAAUCGUCUGCAUGCCGCCGGGCGCCAUGCCUGCAGGUCGACUCUAGAAAACAUG,binding signal,PUM1 PUF domain R1-RRM,2.95 log2 enrichment (interaction score)
same,binding signal,PUM1 PUF domain R1-GFR,5.46 log2 enrichment (interaction score)
same,binding signal,PUM1 PUF domain R1-KGA,3.08 log2 enrichment (interaction score)
